Compounds with a hit are over-represented: about 3.9% of the library has one in this group of screens.
Bead autofluor: flagged as autofluorescent in microsphere protease counterscreen | compound autofluorescence counterscreen, microsphere flow cytometry; stronger effect = higher value | fluorescence intensity (test concentration not listed) | 360,000 compounds, 3.1% hits | AID 624483; in the data active means fluorescence intensity above about 16000; inconclusive means no clear call, values can overlap the other calls
BoNT F protease: BoNT F light chain protease inhibition | AID 588497 | Multiplex microsphere protease cleavage assay, flow cytometry | 360,000 compounds, 0.22% hits | inhibition, % at 10 µM; in the data active means inhibition above about 35%, passing the limit was not always enough; inconclusive means no clear call, values can overlap the other calls
BoNT-A LC inh2: blocks Botulinum neurotoxin A light chain protease; multiplex microsphere protease substrate cleavage, flow cytometry; 360,000 compounds, 0.17% hits; AID 588499; inhibition, % at 10 µM
Anthrax LF prot: inhibitors of Bacillus anthracis lethal factor protease. P15917. multiplex microsphere protease cleavage assay, LF. 360,000 compounds, 0.12% hits. inhibition, % at 10 µM
3CLpro inhibitor: SARS-CoV 3CLpro protease inhibition | recombinant SARS-CoV 3CLpro, quenched FRET peptide cleavage | inhibition, % at 6 µM | 290,000 compounds, 0.14% hits | P0C6X7; in the data active means inhibition above about 12%
CCHFV vOTU inh: blocks the CCHF virus ovarian tumor domain protease; CCHFV vOTU protease, Pep-AMC fluorescence; inhibition, % at 11.5 µM; 370,000 compounds, 0.55% hits; AID 651958; in the data active means inhibition above about 30%
Numbers stand for hits; 0 = inactive; ? = inconclusive; - = no result shown. Unless noted, no stated cut-off is given here; in the data, active means inhibition above about 30%; inconclusive means no clear call, values can overlap the other calls; inactive means below that.

SMILES | Bead autofluor | BoNT F protease | BoNT-A LC inh2 | Anthrax LF prot | 3CLpro inhibitor | CCHFV vOTU inh
COc1cc(/C=C2/C(=N)N3C=CSC3=NC2=O)ccc1OCCCOc1c(C)cccc1C | 0 | 0 | 0 | 0 | 0 | 0
O=C(c1ccccc1)N1CCCC(C(=O)N2CCCCCC2)C1 (centres undefined) | 24585 | 0 | 0 | 0 | 0 | 0
Cc1cc(NC(=O)c2cc(C)on2)no1 | 23413 | 0 | 0 | 0 | 0 | 0
Cc1cnn(-c2ccccc2)c1NC(=O)COCc1ccccc1 | - | - | - | - | - | 0
CC[C@@]12C(=O)N(c3cccc(F)c3)C(=O)N1[C@H](c1ccc(Cl)cc1)[C@@H]1C(=O)N(C3CCCCC3)C(=O)[C@@H]12 | 0 | 0 | 0 | 0 | - | 0
CC(C(=O)Nc1ccc(F)cc1Cl)N1CCN(S(=O)(=O)c2cccs2)CC1 (centres undefined) | 0 | 0 | 0 | 0 | - | 0
CCCOc1ccc2c(=O)c(N3C(=O)c4ccccc4C3=O)c(C)oc2c1 | 20166 | 0 | 0 | 0 | 0 | 0
CC(C)c1ccc(CN2CCN(C(=O)CSc3nnnn3C3CC3)CC2)cc1 | 0 | 0 | 0 | 0 | - | 0
N#Cc1cc2c(nc1SCC(=O)Nc1cc(Cl)cc(Cl)c1)C1CCN2CC1 | 20731 | 0 | 0 | 0 | 0 | 0
Cc1ccccc1-n1c(=O)c(C#N)cc2c(=O)n3ccccc3nc21 | 21339 | 0 | ? | 0 | 0 | 0
CSc1nc(C)cc(SCC(=O)Nc2ccccc2)n1 | 23915 | 0 | 0 | 0 | 0 | 0
CCc1ccccc1NC(=S)N1CCN(c2cccc(OC)c2)CC1 | 0 | 0 | 0 | 0 | 0 | 0
C=CCn1c(SCc2nc3ccccc3[nH]2)nnc1-c1ccccn1 | 18300 | 0 | ? | 0 | 0 | 0
CCOc1cc(C#N)c(NC(=O)CSc2nnnn2-c2ccc(OC)cc2)cc1OCC | 22206 | 0 | 0 | 0 | 0 | 0
CCCN(C(=O)CSc1n[nH]c(-c2ccc(OC)cc2)n1)c1c(N)n(Cc2ccccc2)c(=O)[nH]c1=O | 0 | 0 | 0 | 0 | - | 0
O=C(NC1CCCCC1)C(c1ccc(F)cc1)N(Cc1ccco1)C(=O)Cn1nnc2ccccc21 (centres undefined) | 18842 | 0 | 0 | 0 | 0 | 0
C[C@H](NC(=O)Nc1cccc(C(F)(F)F)c1)C(=O)O | 21298 | 0 | ? | 0 | 0 | 0
COc1ccc(CCNC(=O)COc2ccccc2[N+](=O)[O-])cc1OC | - | - | - | - | 0 | 0
COc1ccc(S(=O)(=O)N2CCOCC2)cc1NC(=O)CCCOc1ccccc1 | 0 | 0 | 0 | 0 | - | 0
O=C(NNC(=O)c1ccncc1)c1ccncc1 | 22444 | 0 | 0 | 0 | 0 | 0
N#Cc1ccccc1NC(=O)CNc1ccccc1N1CCCCC1 | 22615 | 0 | ? | 0 | 0 | 0
Cc1nnnn1/C(=C\c1ccccc1)C(=O)OCC(=O)NC1CCCCC1 | ? | 0 | 0 | 0 | - | 0
CCOc1ccc(/C(O)=C2/C(=O)C(=O)N(CCOCCO)C2c2ccccn2)cc1 (centres undefined) | 22618 | 0 | 0 | 0 | 0 | 0
O=C(Nc1ccccc1-c1ccccc1NC(=O)c1ccco1)c1ccco1 | 0 | 0 | 0 | 0 | 0 | 0
CC(C)C[C@@H](CN1CCC[C@@H]1CN1C(=S)NC[C@@H]1Cc1ccccc1)N1C[C@H](Cc2ccc(O)cc2)N(CC2CCCCCC2)C1=S | 0 | 0 | 0 | 0 | - | 0
SMILES | Bead autofluor | BoNT F protease | BoNT-A LC inh2 | Anthrax LF prot | 3CLpro inhibitor | CCHFV vOTU inh
COCCNc1cc(C)nc2c3c(C)cc(C)nc3nn12 | 23058 | 0 | 0 | 0 | 0 | 0
Cc1c(NCc2ccccc2O)c(=O)n(-c2ccccc2)n1C | 0 | 0 | 0 | 0 | 0 | 0
CCNc1nc(NCC)nc(N(CC)C(N)=S)n1 | 0 | ? | 0 | 0 | 0 | 0
O=C(NCCc1ccccn1)C1CC(=O)N(Cc2ccccc2Cl)C1 (centres undefined) | 19830 | 0 | ? | 0 | 0 | 0
O=C(O)c1ccc(NC(=O)c2cccc(C(=O)Nc3ccc(C(=O)O)cc3)c2)cc1 | 0 | 0 | 0 | 0 | 0 | 0
CCOC(=O)[C@]12CCCCC/C=C\1N(Cc1ccc(OC)cc1)C(=O)[C@H]2CC(=O)N1CCCCC1 | - | - | - | - | - | 0
CCOC(=O)C1=C(C)NC(C)=C(C(=O)OCC)C1/C=C/c1ccccc1 | 22125 | 0 | 0 | 0 | 0 | 0
COCc1cc(=O)[nH]c(/N=C(\N)Nc2ccc(Cl)c(Cl)c2)n1 | 0 | 0 | 0 | ? | 0 | 0
COc1cccc(CNC(=O)c2ccc(S(=O)(=O)N3CCOCC3)cc2)c1 | - | - | - | - | - | 0
Cc1nc(NCCN2CCOCC2)c2nnn(Cc3ccccc3Cl)c2n1 | 0 | 0 | 0 | 0 | 0 | 0
CC1(C)CC(=O)C=C(c2n[nH]nc2C2=CCCCC2)C1 | 0 | 0 | 0 | 0 | - | 0
O=C(COC(=O)c1cccnc1Nc1ccccc1F)NCCN1C(=O)CSC1=O | 0 | 69 | 0 | 0 | 0 | 0
COc1ccc(C(=O)Nc2cc(C)on2)cc1 | 16745 | 0 | 0 | 0 | 0 | 0
C=CCn1c(COc2ccc(F)cc2)nnc1SCC(=O)N1CC(=O)Nc2ccccc21 | 21515 | 0 | 0 | 0 | 0 | 0
O=C(c1cccs1)N1CCN(CCc2ccccc2)CC1 | 21277 | 0 | 0 | 0 | 0 | 0
O=C(CCCl)NC1CCCCN(Cc2ccc(OC(F)(F)F)cc2)C1=O (centres undefined) | - | - | - | - | - | 0
COc1cc(NC(=O)c2cccnc2)c(Cl)cc1NC(=O)c1ccccc1 | 0 | 0 | 0 | 0 | 0 | 0
CCOC(=O)c1c(-c2ccccc2)nc2ccccn12 | 22802 | 0 | ? | 0 | 0 | 0
COC(=O)[C@@]12CCCCC3=C1N(CCC3)C(=O)[C@H]2CC(=O)N1CCN(C(=O)c2ccco2)CC1 | - | - | - | - | - | 0
COCCOC(=O)c1c(C)oc2ccc(OC(=O)c3cccs3)cc12 | 22293 | 0 | 0 | 0 | 0 | 0
COc1cccc(-c2cc(C(=O)Nc3cccc(O)c3)no2)c1 | 24356 | 0 | 0 | 0 | 0 | 0
COCCCNC(=O)C[C@@H]1C[C@@]2(C(=O)OC)CCCCC=C2N(Cc2cccc3ccccc23)C1=O | 0 | 0 | 0 | 0 | - | 0
CCOc1ccc(-c2c(C(=O)N/N=C/c3cccc(Br)c3)nnn2-c2nonc2N)cc1 | - | - | - | - | 0 | 0
CCOc1ccc(-n2c(=S)sc3c(=O)[nH]c(SCC(=O)NCc4ccco4)nc32)cc1 | 20051 | 0 | ? | 0 | 0 | 0
O=C(c1cc2ccccc2cc1O)N1CCN(c2cccc(Cl)c2)CC1 | 0 | 0 | 0 | 0 | - | 0
SMILES | Bead autofluor | BoNT F protease | BoNT-A LC inh2 | Anthrax LF prot | 3CLpro inhibitor | CCHFV vOTU inh
CN(C)c1nc(N)c2nccnc2n1 | 0 | 0 | 0 | 0 | - | 0
C=CCn1c(SCC(=O)Nc2ccc3c(c2)OCO3)nnc1-c1cc(Br)ccc1O | 24540 | 0 | 0 | 0 | 0 | 0
C=CCn1c(CNC(=O)c2cccs2)nnc1SCC(=O)Nc1ccc(C(=O)O)cc1 | 19549 | 0 | ? | 0 | 0 | 0
CCCCNC(=O)C[C@H]1C[C@@]2(C(=O)OC)C(=C[C@H](C(C)(C)C)O[C@@H]2C)N(CCC2=CCCCC2)C1=O | - | - | - | - | - | 0
Cc1ccc(Nc2ncccc2C(=O)NCc2cccs2)c(C)c1 | 21631 | 0 | ? | 0 | 0 | 0
COc1ccc(S(=O)(=O)N(C(C)=O)c2ccc3oc(=O)sc3c2)cc1 | 20711 | 0 | 0 | 0 | 0 | 0
Cn1ncc2cc(NC(=S)NC(=O)c3ccccc3)ccc21 | 17054 | 0 | 0 | 0 | 0 | 0
COc1cccc(NS(=O)(=O)c2ccc(NC(C)=O)cc2)c1 | 23977 | 0 | ? | 0 | 0 | 0
O=C(CSc1nnc(-c2cccnc2)n1-c1ccccc1)c1ccccc1Cl | - | - | - | - | - | 0

Bioassay records deposited in PubChem by several laboratories.
